Hits are enriched below; roughly 5.5% of the tested compounds scored in any of these assays.
Sfp PPTase inh – blocks B. subtilis Sfp PPTase activity. hit rate 3.5% among 310,000. Potency, µM, most hits filed as inhibitors. Q9F4F7. AID 1490. Biochemical Sfp PPTase activity, qHTS;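 further: the enzyme is Sfp with the accession as filed and its product quenches rhodamine fluorescence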
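After 15 min at room temperature with compound, 15 nM Sfp received 5 uM rhodamine-CoA plus 12.5 uM BHQ-2-ybbR (50 mM Hepes pH 7.6, 10 mM MgCl2). Rate came from the fluorescence difference over 30 min, ex 525/em 598 nm.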
Giardia killer – Giardia lamblia killing | Giardia lamblia trophozoite viability | activity change, % at 7.66 µM, hits read low | hit rate 0.15% among 340,000 | AID 540267; in the data active means activity change below about -80%; inconclusive means between about -30% and that limit;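 further: parasites exposed to compound for two days anaerobically before the ATP read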
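Giardia lamblia trophozoites (100 cells/well) were incubated with compounds for 48 h at 37 deg C under anaerobic conditions. Viability was read as ATP content by one-step luminescence after 15-30 min at room temperature.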
ELG1 repair inh – inhibitors of ELG1-dependent DNA repair in HEK293T cells. HEK293T ELG1-luciferase reporter, luminescence, 16 h; DNA damage induced by 5-fluorouridine. Potency, µM (series often up to 46.1 µM), hits mostly inhibitors. hit rate 2.3% among 330,000. AID 504467; further: nearly all actives have a fitted effect of over 55% in size
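Step one: seed 2,000 cells per well. Step two: pin-transfer compound or DMSO alongside 5-fluorouridine. Step three: incubate 16 hr, 37 °C, 5% CO2. Step four: add ONE-Glo, wait 30 min, read luminescence.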
FBPA coupling cs – coupling enzyme interference in Giardia aldolase counter-screen; AID 2472; hit rate 0.67% among 290,000; coupling enzyme system counterscreen, AmpLite Red fluorescence; activity change, negative = inhibition, % at 58.2 µM, hits read low; in the data active means activity change below about -30%
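First, compound is pin-transferred into glyceraldehyde-3-phosphate coupling-enzyme reagent at 57.5 uM final and held 10 min at RT. Next, substrate, coupling system and AmpLite Red are added. After 20 min RT, fluorescence (525/598 nm) is read.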
Sfp inh conf – Sfp phosphopantetheinyl transferase inhibition, confirmation; shares compounds with Sfp PPTase inh; Sfp PPTase enzymatic assay, qHTS titration; Potency, µM (doses to about 114 µM), usual class: inhibitors; hit rate 79% among 380
Target sequence (Q9F4F7 whole entry, looked up): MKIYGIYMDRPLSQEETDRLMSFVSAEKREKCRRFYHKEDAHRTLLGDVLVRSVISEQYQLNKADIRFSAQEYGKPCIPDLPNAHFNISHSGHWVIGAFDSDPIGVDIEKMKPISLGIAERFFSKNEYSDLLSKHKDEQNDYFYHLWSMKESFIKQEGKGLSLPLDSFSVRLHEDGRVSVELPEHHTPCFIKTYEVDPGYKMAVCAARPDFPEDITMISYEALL
Sfp PPTase gel – Inhibits B. subtilis Sfp phosphopantetheinylation; shares compounds with Sfp PPTase inh; purified Sfp, gel-based phosphopantetheinylation read-out; Potency, µM, usual class: inhibitors; hit rate 20% among 210; AID 2707;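 active means potency below 100 µM; inconclusive means dose-dependent response but potency above 100 µM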;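 further: potency is an IC50 for inhibitors of Sfp transfer activity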
Hits are given with their value; 0 = inactive; ? = inconclusive; - = not tested or not shown; ! = repeats disagree. Unless noted, the call rests on the fitted dose curve; in most records, active means well fitted curve in the direction sought with a large enough effect; inconclusive means small, poorly fitted or top-dose-only effect, or another doubt; inactive means no such curve, though single readings can be large; an effect the other way counts as inactive or inconclusive.

SMILES	Sfp PPTase inh	Giardia killer	ELG1 repair inh	FBPA coupling cs	others
c1ccc([Se]c2c(-c3ccccc3)[se]c3ccccc23)cc1	0	-	-	0
O=C1NC(=O)C(=Cc2ccc(N3CCN(C(=O)c4ccccc4)CC3)c([N+](=O)[O-])c2)C(=O)N1	28µM	0	0	0
C[CH2][Hg][S]c1ccccc1C(=O)O	15.8µM	?	-	0
O=C1NC(=O)N(c2ccccc2)C(=O)/C1=C/c1coc2ccc(O)cc2c1=O	50µM	0	?	0
C#CCN(C)[C@@H](C)Cc1ccccc1	0	-	-	0
O=C(Nc1cccc(F)c1)N1CC2(CCN(C(=O)Oc3ccccc3)CC2)C1	0	-	-	0
Clc1ccc(COC(Cn2ccnc2)c2ccc(Cl)cc2Cl)c(Cl)c1 (stereo unspecified)	35µM!	0	0	0	Sfp inh conf=?
C[C@H]1CC[C@@H]2[C@@H](C)[C@H]3[C@H](C[C@H]4[C@@H]5CC=C6CC(O[C@@H]7O[C@H](CO)[C@H](O)[C@H](O[C@@H]8O[C@H](CO)[C@@H](O)[C@H](O)[C@H]8O)[C@H]7O[C@H]7O[C@@H](C)[C@H](O)[C@@H](O)[C@H]7O)CC[C@]6(C)[C@H]5CC[C@]34C)N2C1 (stereo partly specified)	0	-	-	-
CCOP(=S)(OCC)Oc1cc(C)oc(=O)c1Cl	8.9µM	0	0	0
COc1ccc(-n2c(O)c(/C(C)=N/Nc3ccccc3)c(=O)[nH]c2=O)cc1	0	0	7.3µM	0
CCn1c(O)c(C(=O)CC2NCCc3ccccc32)c(=O)n(CC)c1=S (stereo unspecified)	45µM	0	?	0
CCOc1ccc(CC2C(=O)NC(=O)N(c3ccc(CC)cc3)C2=O)cc1 (stereo unspecified)	56.2µM	0	0	0
Cc1cc(C(C#N)c2ccc(Cl)cc2)c(Cl)cc1NC(=O)c1cc(I)cc(I)c1O (stereo unspecified)	?	0	0	-
CN(C)C1C(=O)C(C(N)=O)C(=O)C2(O)C(=O)C3C(=O)c4c(O)cccc4C(C)(O)C3C(O)C12 (stereo unspecified)	7.9µM	-	-	0	Sfp inh conf=?
C[C@@]12C=CC(=O)C=C1CCC1C2CC[C@]2(C)C(=O)CCC12 (stereo partly specified)	0	-	-	0
Cc1c(OCC(F)(F)F)ccnc1CS(=O)c1nc2ccccc2[nH]1 (stereo unspecified)	13µM!	0	?	0	Sfp inh conf=30µM;Sfp PPTase gel=0
CCN(CC)c1ccc(N=Cc2c(O)n(-c3ccccc3)c(=O)[nH]c2=O)cc1	50µM	0	0	0
O=[N+]([O-])c1ccc(C(=Nc2ccccc2)N2CC2)cc1	-	0	-	-
CN[C@@H](C)[C@H]1CC[C@@H](N)[C@@H](O[C@@H]2[C@@H](O)[C@@H](O[C@H]3OC[C@@](C)(O)[C@@H](NC)[C@@H]3O)[C@H](N)C[C@@H]2N)O1 (tested in a mixture with another compound)	0	-	-	0
O=C1NC(=O)N(c2ccccc2)C(=O)/C1=C/c1ccoc1	?	0	0	0
COc1ccc(CNc2oc(-c3cccc4ccccc34)nc2P(=O)(OC)OC)cc1	50.1µM	0	?	0
C=C[C@]12CN(C)[C@H]3C1[C@@]1(C(=O)Nc4ccccc41)[C@H]1C[C@H]2[C@H]3CO1	0	-	-	0
COc1ccc(/C=C2/C(=O)NC(=O)N(C3CCCCC3)C2=O)cc1CSc1ccccn1	56µM	-	0	0
CC1CC[C@@]2(NC1)OC1CC3C4CC[C@@H]5CC(O)CC[C@@]5(C)C4CC[C@]3(C)C1C2C (stereo partly specified)	0	-	-	0
CCOC(=O)c1sc(/N=C/c2c(O)n(-c3ccccc3)c(=O)[nH]c2=O)c(C#N)c1C	50µM	0	?	0
SMILES	Sfp PPTase inh	Giardia killer	ELG1 repair inh	FBPA coupling cs	others
CCCCn1c(O)c(C(C)=NCc2cccnc2)c(=O)[nH]c1=O	0	0	0	0
Clc1cccc(N2CCNCC2)c1	0	0	0	0
CCc1ccc(N2C(=O)NC(=O)/C(=C/c3cccn3CCOc3ccc(C(C)CC)cc3)C2=O)cc1 (stereo unspecified)	0	0	?	0
CN1CCc2cc3c(cc2[C@@H]1[C@@H]1OC(=O)c2c1ccc1c2OCO1)OCO3	0	-	-	0
COC(=O)c1nc(-c2ccc3c(n2)C(=O)C(N)=C(OC)C3=O)c(N)c(-c2ccc(OC)c(OC)c2O)c1C	16µM	?	2.1µM	-37
C/C=C1/C[C@@H](C)[C@@](C)(O)C(=O)OCC2=CCN3CC[C@@H](OC1=O)[C@@H]23	0	0	-	0
CCc1ccc(N2C(=O)NC(=O)/C(=C/c3cccn3CCOc3ccc(C)cc3)C2=O)cc1	0	0	?	0
CC(C)c1cccc(O)c(=O)c1	56µM!	0	?	0
